Test results taken from PubChem BioAssay (NCATS).
Inconclusive results are not listed. Activity calls are given as the source filed them. Calls follow the shape of the dose curve; as a rule, active = well fitted cell-killing curve with a large enough effect; inconclusive = small, poorly fitted or top-dose-only effect; inactive = flat fitted curve, though single readings scatter.

How the values were obtained:
[1] = Cell Viability - LYMP2-017 (AID 972); also: nearly all actives have a fitted effect of over 55% in size
Outline: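 Cytotoxicity is scored as a concentration-dependent drop in cellular ATP in a human lymphoblastoid line after 24 hr treatment at 37 C. Values are AC50s from Hill-equation modelling.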

[2] = Cell Viability - LYMP2-019 (AID 973); also: nearly all actives have a fitted effect of over 55% in size
Outline: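 Cytotoxicity is scored as a concentration-dependent drop in cellular ATP after cells (2500/well) receive compound for 24 hr at 37 C. Tetraoctylammonium bromide serves as positive control.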

[3] = Cell Viability - LYMP2-021 (AID 974);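 also: compound exposure lasts 24 hours at 37 °C; nearly all actives have a fitted effect of over 55% in size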
Outline: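 Loss of cellular ATP, measured with a luciferase-based CellTiter-Glo readout, serves as the toxicity signal in human lymphoblastoid cells treated for 24 hours at 37 C. Potency is reported as AC50 from a standard Hill model.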

[4] = Cell Viability - LYMP2-023 (AID 975); also: nearly all actives have a fitted effect of over 55% in size
Outline: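 Steps: seed 2500 human lymphoblastoid cells per well, incubate 5 hr at 37 C, add compound for 24 hr at 37 C, add CellTiter-Glo, hold 30 min at room temperature, read luminescence. AC50 derived by Hill modelling.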

[5] = Cell Viability - LYMP2-025 (AID 976)
Outline: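 Acute cytotoxicity is scored as a concentration-dependent fall in intracellular ATP, measured by luciferase luminescence, in human lymphoblastoid LYMP2-025 cells exposed to compound for 24 hours at 37 C. AC50 values come from standard Hill fits.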

[6] = Cell Viability - LYMP2-002 (AID 977);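 also: compound exposure lasted 24 h at 37 °C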
Outline: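 Human lymphoblastoid cells, 2500/well, complete medium; 5 h 37 C settle; compound 24 h 37 C; CellTiter-Glo, 30 min RT; luminescence. Decrease in ATP = cytotoxicity; AC50 via Hill equation.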

[7] = Cell Viability - LYMP2-006 (AID 978); also: nearly all actives have a fitted effect of over 60% in size
Outline: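 Human lymphoblastoid cells (LYMP2-006), 2500/well in complete medium, were treated with compound for 24 hr at 37 C. Cellular ATP was read by CellTiter-Glo luminescence after 30 min, and AC50 values came from Hill-equation fits of concentration-response data.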

[8] = Cell Viability - LYMP2-007 (AID 979);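 also: cells exposed to compound for 24 h before reading; nearly all actives have a fitted effect of over 60% in size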
Outline: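 Cells are seeded at 2500 per well and rested 5 hr. Compounds are then added over a concentration series for 24 hr at 37 C. CellTiter-Glo is added for 30 min at room temperature before luminescence reading.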

[9] = Cell Viability - LYMP2-008 (AID 980); also: nearly all actives have a fitted effect of over 60% in size
Outline: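 Cells seeded at 2500/well and rested 5 hr at 37 C; compounds added over a concentration range and incubated 24 hr at 37 C; CellTiter-Glo added, 30 min at room temperature; luminescence read and AC50 fitted with Hill model.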

[10] = Cell Viability - LYMP2-010 (AID 981); also: nearly all actives have a fitted effect of over 55% in size
Outline: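 Steps: seed 2500 LYMP2-010 cells per well; incubate 5 hr at 37 C; add compound; incubate 24 hr at 37 C; add CellTiter-Glo, wait 30 min at room temperature; read luminescence. Concentration-response fitted to Hill equation for AC50.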

Measured: Potency
Potency is read from the fitted curve at half-maximal effect.

Nc1ccc(Cl)cc1
inactive: [1] | [2] | [3] | [4] | [5] | [6] | [7] | [8] | [9] | [10]

COc1ccc(C(c2ccc(OC)cc2)C(Cl)(Cl)Cl)cc1
inactive: [1] | [2] | [3] | [4] | [5] | [6] | [7] | [8] | [9] | [10]

Nc1ccc(Cl)cc1N
inactive: [1] | [2] | [3] | [4] | [5] | [6] | [7] | [8] | [9] | [10]

c1cc2ccc3cccc4ccc(c1)c2c34
inactive: [1] | [2] | [3] | [4] | [5] | [6] | [7] | [8] | [9] | [10]

C1CCC(NC2CCCCC2)CC1
inactive: [1] | [2] | [3] | [4] | [5] | [6] | [7] | [8] | [9] | [10]

CN(C)[C@@H]1C(=O)C(C(N)=O)=C(O)[C@@]2(O)C(=O)C3=C(O)c4c(O)cccc4[C@@](C)(O)[C@H]3[C@H](O)[C@@H]12
inactive: [1] | [2] | [3] | [4] | [5] | [6] | [7] | [8] | [9] | [10]

CN(C)NC(=O)CCC(=O)O
inactive: [1] | [2] | [3] | [4] | [5] | [6] | [7] | [8] | [9] | [10]

CC(C)(O)C(=O)Nc1ccc([N+](=O)[O-])c(C(F)(F)F)c1
inactive: [1] | [2] | [3] | [4] | [5] | [6] | [7] | [8] | [9] | [10]

O=[N+]([O-])c1cc([N+](=O)[O-])c2ccccc2c1
inactive: [1] | [2] | [3] | [4] | [5] | [6] | [7] | [8] | [9] | [10]

Nc1ccc([N+](=O)[O-])cc1
inactive: [1] | [2] | [3] | [4] | [5] | [6] | [7] | [8] | [9] | [10]

C=CC(=O)NCNC(=O)C=C
inactive: [1] | [2] | [3] | [4] | [5] | [6] | [7] | [8] | [9] | [10]

O=S(=O)(c1ccc(Cl)cc1)c1ccc(Cl)cc1
inactive: [1] | [2] | [3] | [4] | [5] | [6] | [7] | [8] | [9] | [10]

O=[N+]([O-])c1c2ccccc2cc2ccccc12
inactive: [1] | [2] | [3] | [4] | [5] | [6] | [7] | [8] | [9] | [10]

CCCCC(CC)COC(=O)c1ccccc1C(=O)OCC(CC)CCCC (stereo not given)
inactive: [1] | [2] | [3] | [4] | [5] | [6] | [7] | [8] | [9] | [10]

CCOP(=O)(NC(C)C)Oc1ccc(SC)c(C)c1 (stereo not given)
inactive: [1] | [2] | [3] | [4] | [5] | [6] | [7] | [8] | [9] | [10]

COC(C)(C)CCCC(C)C/C=C/C(C)=C/C(=O)OC(C)C (stereo not given)
inactive: [1] | [2] | [3] | [4] | [5] | [6] | [7] | [8] | [9] | [10]

CC(=O)[O][Hg][c]1ccccc1
active: [1] 631 nM | [2] 794 nM | [3] 794 nM | [4] 1260 nM | [5] 1260 nM | [6] 1580 nM | [7] 1580 nM | [8] 1000 nM | [9] 1260 nM | [10] 398 nM

OCCCBr
inactive: [1] | [2] | [3] | [4] | [5] | [6] | [7] | [8] | [9] | [10]

O=[N+]([O-])c1c(Cl)c(Cl)cc(Cl)c1Cl
inactive: [1] | [2] | [3] | [4] | [5] | [6] | [7] | [8] | [9] | [10]

O=C(O)COc1ccccc1
inactive: [1] | [2] | [3] | [4] | [5] | [6] | [7] | [8] | [9] | [10]

O=C(O)C(Cl)Cl
inactive: [1] | [2] | [3] | [4] | [5] | [6] | [7] | [8] | [9] | [10]

Nc1ccc(Sc2ccc(N)cc2)cc1
inactive: [1] | [2] | [3] | [4] | [5] | [6] | [7] | [8] | [9] | [10]

Cc1cc(O)ccc1Cl
inactive: [1] | [2] | [3] | [4] | [5] | [6] | [7] | [8] | [9] | [10]

CCOCCOC(C)=O
inactive: [1] | [2] | [3] | [4] | [5] | [6] | [7] | [8] | [9] | [10]

CCCCCCCCc1ccc(O)cc1
inactive: [1] | [2] | [3] | [4] | [5] | [6] | [7] | [8] | [9] | [10]

CCCCOC(=O)c1ccccc1C(=O)OCc1ccccc1
inactive: [1] | [2] | [3] | [4] | [5] | [6] | [7] | [8] | [9] | [10]
